Source: PubChem
Yp Topo-I inh – blocks Yersinia pestis topoisomerase I activity | activity, % at 10 µM | actives 0.064% (n = 360,000) | Y. pestis Topo-I cleavage product accumulation, plate reader; in the data active means activity above about 50%, passing the limit was not always enough
TcdB GH inh – TcdB glycohydrolase inhibition. actives 0.24% (n = 350,000). inhibition, % at 9.99 µM. TcdB glycohydrolase enzymatic assay, plate reader; in the data active means inhibition above about 10%
Mtb BioA inh – BioA (M. tuberculosis) enzyme inhibition; actives 0.096% (n = 360,000); purified M. tuberculosis BioA enzyme, plate reader; inhibition, % at 9.99 µM; AID 602481; in the data active means inhibition above about 40%
PrP UTR inh – suppresses PrP 5' UTR mRNA reporter expression; cell-based PrP 5' UTR mRNA reporter, plate reader; inhibition, % (no concentration beside the values); actives 0.35% (n = 340,000); in the data active means inhibition above about 52%; further: 0 = median of the neutral control wells
An asterisk follows results filed as active. This is a sample that favours compounds with a hit; in the whole collection about 0.53% have one here.

`CCCCn1c(C)nc2c(=O)n(C)c(=O)[nH]c21` gave Yp Topo-I inh 3, Mtb BioA inh inactive and PrP UTR inh -27.
Screening FC(F)(F)c1cc(CCN2CCNC[C@H]2Cc2cccc3ccccc23)cc(C(F)(F)F)c1 returned Yp Topo-I inh -15, TcdB GH inh 11*, Mtb BioA inh -2 and PrP UTR inh -1.
`COc1ccc(C2C(C#N)=C(N)OC(C(C)(C)C)=C2C#N)cc1OC` (configuration not stated) gave Yp Topo-I inh 0, Mtb BioA inh 3 and PrP UTR inh 13.
For O=C(O)c1ccccc1NC(=O)N1C[C@H]2C[C@@H](C1)c1cccc(=O)n1C2 the results were Yp Topo-I inh -6, TcdB GH inh 15*, Mtb BioA inh 0 and PrP UTR inh 44.
For O=C(Nc1ccccc1N1CCCCC1)c1cccc(OC(F)F)c1 the results were Yp Topo-I inh 57*, TcdB GH inh 0, Mtb BioA inh -1 and PrP UTR inh 0.
For COc1ccc(CC(=O)Nc2ccc(S(=O)(=O)NC(C)C)cc2)cc1 the results were Yp Topo-I inh 8, Mtb BioA inh 1 and PrP UTR inh -6.
For CC(C)(C)c1ccc(OCCn2nc(C(=O)O)c3ccccc3c2=O)cc1 the results were Yp Topo-I inh 72*, TcdB GH inh -1, Mtb BioA inh 2 and PrP UTR inh -25.
`NC(=O)NN=C1CC2CC1C1C=CCC21` (configuration not stated) gave Yp Topo-I inh -3, TcdB GH inh 14* and PrP UTR inh -11.
`COc1ccccc1-n1c(SCC(=O)O)nc2c(sc(=S)n2-c2ccc(C)c(C)c2)c1=O` gave Yp Topo-I inh 15, TcdB GH inh 11* and PrP UTR inh -29.
C[C@H]1CCCCO[C@@H](CN(C)C)[C@@H](C)CN([C@@H](C)CO)C(=O)c2cc(NC(=O)CCC(F)(F)F)ccc2O1 was read as TcdB GH inh 0 and Mtb BioA inh -1.
Screening CN=c1scc(-c2ccccc2F)n1/N=C/c1ccc(O)c(O)c1O returned Yp Topo-I inh -12, TcdB GH inh -6, Mtb BioA inh -2 and PrP UTR inh 40.
C[C@H](CO)N1C[C@H](C)[C@@H](CN(C)Cc2cccc(C(=O)O)c2)Oc2ncc(-c3ccccc3F)cc2C1=O was read as TcdB GH inh -8 and Mtb BioA inh -5.
Screening C[C@H]1CN([C@@H](C)CO)C(=O)c2cc(C#Cc3ccncc3)cnc2O[C@H]1CN(C)C(=O)CN(C)C returned TcdB GH inh -1.
For O=C(c1ccccc1F)N1CC[C@@H]2[C@H](CO)Nc3ccc(-c4ccccc4)cc3[C@@H]21 the results were TcdB GH inh 0 and Mtb BioA inh -1.
O=c1[nH]c(/C=C\c2cccs2)nc(O)c1[N+](=O)[O-] was read as Yp Topo-I inh 9, TcdB GH inh -1, Mtb BioA inh 1 and PrP UTR inh -29.
`C[C@@H]1CCCCO[C@H](CN(C)C(=O)c2ccccc2)[C@@H](C)CN([C@@H](C)CO)C(=O)c2cc(NC(=O)Nc3cccc4ccccc34)ccc2O1` gave TcdB GH inh -1 and Mtb BioA inh 4.
Screening Cc1cc(N/N=C/c2ccc(O)cc2O)nc(N2CCOCC2)n1 returned Yp Topo-I inh -12, TcdB GH inh 15*, Mtb BioA inh 1 and PrP UTR inh -11.
O=C(CN1C(=O)CCC1=O)NNc1ccc2ccccc2c1 was read as Yp Topo-I inh 3, TcdB GH inh 82*, Mtb BioA inh 0 and PrP UTR inh -3.
For N#Cc1c(NC(=O)CSC2=NCCS2)sc2c1CCCC2 the results were Yp Topo-I inh 24, Mtb BioA inh -1 and PrP UTR inh -11.
O=C(Nc1cc(F)ccc1F)N[C@H]1CC[C@H](CCn2cc(C3CCCC3)nn2)O[C@H]1CO was read as TcdB GH inh -1.
`CCC(/C=C1\Oc2ccc(OC)cc2N1C)=C\c1sc2ccccc2[n+]1CCCS(=O)(=O)[O-]` gave Yp Topo-I inh -5, TcdB GH inh -1, Mtb BioA inh -1 and PrP UTR inh -17.
C[C@H](CO)N1C[C@H](C)[C@@H](CN(C)S(=O)(=O)c2cccc(F)c2)OCc2ccccc2-c2ccccc2C1=O was read as Mtb BioA inh -1.
Screening CN1CCN(C(=O)C[C@H]2C=C[C@H](NC(=O)Cc3ccccn3)[C@@H](CO)O2)CC1 returned TcdB GH inh 0 and Mtb BioA inh 3.
Screening NC(=O)Nc1ccc(Nc2ccccc2)cc1 returned Yp Topo-I inh -13, TcdB GH inh 15* and PrP UTR inh -10.
For COc1ccc(-c2nc3ccc([N+](=O)[O-])cc3[nH]2)cc1 the results were Yp Topo-I inh -18, TcdB GH inh 14* and PrP UTR inh -32.
`COc1ccc(C(=O)NN(C)c2nc(-c3ccccc3)nnc2C(F)(F)F)cc1` gave Yp Topo-I inh 5, Mtb BioA inh 0 and PrP UTR inh -6.
`CCCOc1ccc(C(=O)Nc2ccc(S(=O)(=O)N3C[C@@H]4C[C@@H](C3)c3cccc(=O)n3C4)cc2)cc1` gave Yp Topo-I inh 67*, TcdB GH inh 1, Mtb BioA inh -1 and PrP UTR inh -13.
Screening CSc1ccc(Cl)c(C(=O)Nc2ccc(Cl)cn2)c1 returned Yp Topo-I inh -1, TcdB GH inh 0, Mtb BioA inh -2 and PrP UTR inh -12.
`O=C(c1cc2c(s1)CCCC2)N1CCN(S(=O)(=O)c2ccccc2C(F)(F)F)CC1` gave Yp Topo-I inh 58* and PrP UTR inh 3.
CN1c2ccc(-c3cccc(F)c3)cc2[C@@H]2[C@@H](CCN2C(=O)c2cccc(F)c2)[C@@H]1CO was read as TcdB GH inh -1.
`Cc1cc(-c2ccc(N3CCOCC3)cc2)nc2ccccc12` gave Yp Topo-I inh 7, TcdB GH inh 1 and PrP UTR inh -62.
Screening Cc1nnc(SCC(=O)N2c3ccccc3C(C)(c3ccccc3)CC2(C)C)s1 (configuration not stated) returned Yp Topo-I inh 59* and PrP UTR inh 1.
For CCc1ccc(Nc2nc(N)nc(CSc3nnnn3-c3ccccc3)n2)cc1 the results were Yp Topo-I inh 53*, Mtb BioA inh -2 and PrP UTR inh -14.
Cc1noc(C)c1NC(=O)Nc1ccc2c(c1)CC(=O)N([C@@H](C)CO)C[C@@H](C)[C@H](CN(C)C(=O)Nc1ccc(F)cc1)O2 was read as TcdB GH inh -3 and Mtb BioA inh 4.
For CC(=O)Nc1cnc(-c2ccccc2O)cn1 the results were Yp Topo-I inh 6, TcdB GH inh 12* and Mtb BioA inh -2.
`C[C@@H]1CCCCO[C@H](CN(C)C(=O)c2ccccc2)[C@H](C)CN([C@@H](C)CO)C(=O)c2cc(NS(=O)(=O)c3ccc(F)cc3)ccc2O1` gave TcdB GH inh 0 and Mtb BioA inh 0.
`C[C@@H]1CN([C@@H](C)CO)C(=O)Cc2cc(NC(=O)Nc3ccc(F)cc3)ccc2O[C@H]1CN(C)Cc1ccc(Oc2ccccc2)cc1` gave TcdB GH inh 0 and Mtb BioA inh -1.
